Assay outcomes deposited in PubChem BioAssay by several laboratories.
FadD28 FP inh – inhibitors of FadD28 bisubstrate probe binding, primary screen, biochemical, fluorescence polarization, single point | 0.22% of 360,000 active | Mycobacterium tuberculosis FadD28 fatty-acid-AMP ligase | inhibition, % at 12.5 µM; in the data active = inhibition above about 8.5%, passing the limit was not always enough
Mtb bLac sens – beta-lactam sensitization of Mtb H37Rv, H37Rv | 0.27% of 330,000 active | inhibition, % at 25 µM | AID 434955, 2010 | M. tuberculosis H37Rv growth with meropenem, percent inhibition; call rule not given here;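 also: growth measured after seven days incubation then overnight dye step; 0% = bacteria only wells and 100% = bacteria with antibiotic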
Rv3671c inh – Rv3671c serine protease inhibitors, primary screen, biochemical, fluorescence polarization, M. tuberculosis H37Rv | inhibition, % at 5.96 µM | 0.048% of 320,000 active | AID 2606, 2010;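 also: extracellular domain of Rv3671c used as enzyme; 0% = enzyme with DMSO and 100% = no enzyme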
PrP 5UTR inh – inhibition of PrP 5' UTR reporter expression; cell-based PrP 5' UTR mRNA reporter, plate reader; inhibition, % (test concentration not listed); 0.35% of 340,000 active; AID 488862, 2010; in the data active = inhibition above about 52%; also: 0 = median of the neutral control wells
Vc quorum ag – inducers of Vibrio cholerae quorum light production without autoinducers, primary screen, BH1578 luxS cqsA deficient, single point; V. cholerae BH1578 lux reporter, luminescence, 6 h; activation, % at 18.7 µM; 0.16% of 350,000 active; AID 588436, 2011; in the data active = activation mostly above about 9.7%, no sharp cut-off
Mtb UGM inh – M. tuberculosis UGM enzyme inhibitors, primary screen, biochemical, fluorescence polarization, single point. UDP-galactopyranose mutase (Mycobacterium tuberculosis (strain ATCC 25618 / H37Rv)), …. purified UGM, fluorescence polarization probe displacement. inhibition, % at 10 µM. 0.06% of 320,000 active; in the data active = inhibition above about 10%, passing the limit was not always enough
Target sequence (P9WIQ1 whole entry, looked up): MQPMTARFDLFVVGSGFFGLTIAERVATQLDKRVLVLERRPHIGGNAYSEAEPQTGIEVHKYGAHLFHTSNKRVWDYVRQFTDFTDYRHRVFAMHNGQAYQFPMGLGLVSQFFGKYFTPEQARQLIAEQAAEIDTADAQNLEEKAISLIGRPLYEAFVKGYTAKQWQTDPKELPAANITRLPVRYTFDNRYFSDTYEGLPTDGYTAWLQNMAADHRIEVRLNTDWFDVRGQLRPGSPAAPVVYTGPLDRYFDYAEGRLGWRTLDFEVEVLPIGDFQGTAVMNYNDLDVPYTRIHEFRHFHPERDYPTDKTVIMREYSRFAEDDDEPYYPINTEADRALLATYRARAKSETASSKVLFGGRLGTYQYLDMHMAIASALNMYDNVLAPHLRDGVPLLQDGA
Rv3671c confirm – Rv3671c serine protease inhibitors, retest, confirmation, biochemical, fluorescence polarization, M. tuberculosis H37Rv; AID 2761, 2010; inhibition, % at 5.96 µM; shares compounds with Rv3671c inh; 40% of 140 active
* = called active by the depositor; i = inactive; / = not tested or not shown. Shown are actives, neighbours in structure and some others; about 0.76% of the full set was active somewhere. Rule as the data show it, unless noted: active = inhibition above about 38%; inactive = the rest.

SMILES	FadD28 FP inh	Mtb bLac sens	Rv3671c inh	PrP 5UTR inh	Vc quorum ag	Mtb UGM inh	others
Cc1cccc(C2=N/C(=C\c3cccs3)C(=O)O2)c1	3	99	-6	2	1	1
Cc1ccccc1C1CC(=O)Oc2cc(O)ccc21 (stereo not drawn)	13*	/	/	-9	-1	/
O=[N+]([O-])c1cc(/C=N/Nc2nc3ccccc3[nH]2)c(O)cc1O	/	8	60*	/	/	0	Rv3671c confirm=29
Cc1ccc(CNC(=O)C(Cc2ccccc2)NS(=O)(=O)c2ccc(Br)s2)cc1 (stereo not drawn)	50*	4	-6	-6	0	0
CCCCCC1=NN2C(=O)CC(=O)N=C2S1	-3	-5	4	-23	0	3
O=C(N/N=C/c1ccc2c(c1)OCO2)c1ccc(COc2cccc3cccnc23)cc1	-1	0	-14	-63	-1	2
O=C(O)c1ccccc1NS(=O)(=O)c1ccc(N/N=C/c2ccc(O)c(O)c2)c([N+](=O)[O-])c1	53*	/	/	-4	1	/
O=C(Cn1nc(-c2ccccc2)c2ccccc2c1=O)Nc1ccc(F)cc1	-2	11	-4	-44	-1	-2
CC(=O)c1sc2ccccc2c1OC(=O)c1ccco1	-3	99	61*	-11	i	0	Rv3671c confirm=56*
CC(C)C1Nc2ccc(C(=O)O)cc2C2C=CCC21 (stereo not drawn)	9.3*	-6	2	-68	-1	2
CCCc1cc(=O)oc2cc(C)cc(OCC(=O)NC3CCN(Cc4ccccc4)CC3)c12	-3	7	125*	4	i	-2	Rv3671c confirm=-2
C(=N\Nc1nc2ccccc2[nH]1)/c1cccc2cccnc12	0	83	38*	-3	-1	-1	Rv3671c confirm=27
CC(N)=Nc1ccc([N+](=O)[O-])cc1	-4	4	-2	-23	i	14*
CC12CCC(=O)N1C(C(=O)Nc1cc(C(F)(F)F)ccc1N1CCCCC1)CS2 (stereo not drawn)	-1	-2	40*	-14	i	-2	Rv3671c confirm=0
CC(C(=O)N1CCCCCC1)N(c1ccc(Cl)cc1)S(C)(=O)=O (stereo not drawn)	-2	-4	3	-12	-1	0
O=C(NCCC(=O)N1CCN(c2ccccc2F)CC1)c1ccco1	-4	-14	0	-15	i	0
COC(=O)C1=C(C)N=C2SCCC(=O)N2C1c1cc(Br)ccc1OC (stereo not drawn)	0	1	-8	-21	2	2
CCCc1n[nH]c2c1C(=O)C(C(=O)OC)C(C)(C)C2 (stereo not drawn)	-5	-2	3	-1	1	1
CCN(CCNC(=O)C1CCN(S(=O)(=O)CC)CC1)c1ccccc1	-2	2	-4	-24	-2	4
O=C(O)c1cccc(N/N=C/c2ccc(-c3ccccc3)cc2)c1	7	/	/	-5	0	/
CC1CCN(S(=O)(=O)c2ccc3[nH]c(=O)c(=O)[nH]c3c2)CC1	-4	-12	62*	-32	-1	-4	Rv3671c confirm=-3
C[n+]1c(-c2ccccc2)c2cc(N)ccc2c2ccc(N)cc21	13*	100	74*	9	0	-1	Rv3671c confirm=90*
S=C(NCc1ccco1)Nc1ccc(Oc2ccccc2)cc1	-1	17	-1	-39	0	2
COc1cccc(NCc2cc(=O)oc3cc(-c4ccccc4)c(O)cc23)c1	24*	6	-9	-27	0	-3
Cc1cc(C(=O)COC(=O)C2=NNC(=O)CC2)c(C)n1-c1ccccc1	-3	19	6	-46	0	/
SMILES	FadD28 FP inh	Mtb bLac sens	Rv3671c inh	PrP 5UTR inh	Vc quorum ag	Mtb UGM inh	others
COc1ccc(NC(=O)COC(=O)C2CCN(S(=O)(=O)c3cccs3)CC2)cc1OC	0	2	8	-10	i	2
O=C(NCC1CCCO1)c1onc(CSc2ccc(Cl)cc2)c1C(=O)O (stereo not drawn)	0	24	84*	-11	-8	6	Rv3671c confirm=0
CCOC(=O)c1ccc(-c2csc(NC(=O)CN3CCC(C)CC3)n2)cc1	-2	-1	-6	-24	i	0
O=C(O)c1cc(N=Nc2c(O)ccc3ccccc23)cc(C(=O)O)c1	13*	/	/	-46	0	/
CCC(C)NCCOc1ccc(Br)cc1 (stereo not drawn)	-2	-11	3	-6	2	1
O=C(N/N=C/c1cc(Br)c(O)c(Br)c1O)c1ccc2c(c1)OCCO2	12*	6	42*	-16	0	2	Rv3671c confirm=21
Cc1ccc([C@H]2C[C@H](O)[C@@H](n3cc(C4CC4)nn3)CN2Cc2cccs2)cc1	-2	/	/	/	-1	/
N#CCCN(CCC#N)C(=O)C1c2ccccc2Oc2ccccc21	11*	4	84*	-8	i	73*	Rv3671c confirm=-2
CC(C)Oc1ccc(CCC(=O)N/N=C/c2ccc3c(c2)OCO3)cc1	-2	1	38*	-4	i	3	Rv3671c confirm=0
Cc1cccc2c(=O)oc(-c3ccccc3Cl)nc12	0	4	51*	-22	-1	1	Rv3671c confirm=72*
Cc1[nH]c2ccccc2c1/C=N/Nc1nc2ccccc2[nH]1	0	82	59*	-32	i	2	Rv3671c confirm=41*
CC(CCC(=O)NN)C1CCC2C3CCC4CC(O)CCC4(C)C3CCC12C (stereo not drawn)	-5	/	/	-29	/	/
O=C(c1nc2ccccn2c1CN1CCCC(O)C1)N1CCN(C2CCCCC2)CC1 (stereo not drawn)	-2	-7	-7	-15	-3	-1
N#CC1(P(=O)(c2ccccc2)c2ccccc2)CCCC1	-1	-8	81*	-16	i	1	Rv3671c confirm=2
Cc1ccn(C(C)CC(=O)Nc2ccc(-c3ccno3)cc2)n1 (stereo not drawn)	0	-7	-2	-9	i	-7
Cc1cc2c(N)cccc2nn1	3	2	55*	-4	i	-1	Rv3671c confirm=-1
O=C(Cc1cccc([N+](=O)[O-])c1)Nc1ccc(C(=O)N2CCCCC2)cc1	-1	12	-1	-14	i	-2
O=C(NCC1CCCO1)c1ccccc1-c1nc(-c2ccc(Cl)cc2)no1 (stereo not drawn)	-2	12	1	-40	0	0
S=C(NCc1ccccc1)NCc1cccc(CNC(=S)NCc2ccccc2)c1	25*	24	-87	3	4	1
